# Assay outcomes: PubChem, National Center for Advancing Translational Sciences (NCATS)
# A selection: hits, their analogues and other compounds. The true share with any hit is near 0.41%.
# GAA glycogen mod: GAA glycogen-cleavage inhibition or activation; P10253; recombinant GAA, glycogen substrate, Amplex Red glucose oxidase fluorescence; Potency, µM (doses to about 76.4 µM), inactives show top-dose activity change, negative = inhibition, most hits filed as inhibitors; 300,000 tested, 0.38% active; AID 2100;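 further: potency means the concentration at half of the fitted maximal effect; 0% = full enzyme reaction and -100% = no-enzyme basal signal; the screen sought inhibitors and activators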
#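 Recombinant human alpha-glucosidase (4 nM final) hydrolysed bovine liver glycogen (30 ug) for 40 min at 37 C in pH 5.0 citrate/phosphate with 0.01% Tween-20. Released glucose detected by glucose oxidase/Amplex Red, Ex 573/Em 610 nm. Compounds up to 77 uM; AC50 from Hill fits.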
# GAA spleen mod: inhibitors or activators of human alpha-glucosidase in spleen homogenate; Potency, µM (highest dose often 79.9 µM), inactives show at the top dose activity change, negative = inhibition, hits mostly inhibitors; AID 2112; human spleen homogenate, 4-MU-alpha-glucoside fluorescence; 240,000 tested, 0.006% active; P10253;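 further: potency means the concentration at half of the fitted maximal effect; 0% = enzyme with vehicle and -100% = no enzyme basal signal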
#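 AC50 values come from Hill-equation fits of concentration-response data, normalized to no-enzyme and full-activity controls. Enzyme source: 1 ug human spleen homogenate; 1 mM fluorogenic 4-MU glucoside, pH 5.0 citrate buffer, 37 C, 40 min.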
# GAA inhib: inhibitors of human lysosomal alpha-glucosidase | Potency, µM (doses to about 76.9 µM), inactives show at the top dose activity change, negative = inhibition, usual class: inhibitors | purified human GAA, 4-MU-alpha-glucoside fluorescence | P10253 | 200,000 tested, 0.005% active;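 further: potency means the concentration at half of the fitted maximal effect; plate controls were uninhibited enzyme wells for no effect and no-enzyme background for full effect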
#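 AC50 values come from Hill fits of compound titrations (up to 77 uM) against 4 nM human enzyme. Substrate 4-methylumbelliferyl-alpha-D-pyranoside at 400 uM, pH 5.0 citrate buffer, 20 min room temperature; fluorescence Ex 365/Em 440 after alkaline stop.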
# GLA spleen mod: alpha-galactosidase A (human) modulation | P06280 | human spleen homogenate, 4MU-alpha-Gal fluorescence, 40 min | Potency, µM (doses to about 80 µM), for inactives: at the highest dose activity change, negative = inhibition, most hits filed as inhibitors | 240,000 tested, 0.008% active | AID 2107;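 further: potency means the concentration at half of the fitted maximal effect; 0% = enzyme with vehicle and -100% = no enzyme basal signal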
# Target sequence (P06280 32-429 limits assumed): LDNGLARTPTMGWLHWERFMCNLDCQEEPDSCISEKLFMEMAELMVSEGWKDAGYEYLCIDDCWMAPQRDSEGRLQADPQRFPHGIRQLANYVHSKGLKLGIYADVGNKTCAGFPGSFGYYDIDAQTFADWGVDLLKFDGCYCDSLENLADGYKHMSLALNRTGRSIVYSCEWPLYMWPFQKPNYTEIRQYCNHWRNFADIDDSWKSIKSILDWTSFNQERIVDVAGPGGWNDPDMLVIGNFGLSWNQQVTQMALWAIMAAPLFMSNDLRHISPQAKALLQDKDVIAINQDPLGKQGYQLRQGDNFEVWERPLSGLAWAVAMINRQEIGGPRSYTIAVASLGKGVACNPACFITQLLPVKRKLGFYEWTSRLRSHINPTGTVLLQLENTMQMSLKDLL
#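 Fluorogenic readout (Ex 365/Em 440 nm) of 4-methylumbelliferone released from 1 mM 4-MU-alpha-galactoside by spleen homogenate, 40 min at 37C, pH 5.0. Data normalized to no-enzyme and enzyme controls; Hill-equation AC50 from compound titrations.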
# GLA inh pH 4.5: alpha-galactosidase A (human) inhibition, pH 4.5 | P06280 | purified enzyme, 4-MU-alpha-Gal fluorescence, pH 4.5 | activity change, negative = inhibition, % at 105 µM | 230,000 tested, under 10 active | AID 1467;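 further: 0% = full activity with enzyme and -100% = basal without enzyme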
# N370S GC mod: inhibits or activates N370S mutant glucocerebrosidase; N370S GC spleen homogenate, 4MU-glucoside fluorescence; Potency, µM (highest dose often 59.4 µM), without a hit: at the top dose activity change, negative = inhibition, hits mostly inhibitors; 330,000 tested, 0.092% active; AID 2101;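 further: potency means the concentration at half of the fitted maximal effect; 0% = full enzyme activity and -100% = no enzyme basal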
# The depositor's hits bear a star; u = inconclusive; x = no result given; [ ] = remark or other dose. The call rests on the fitted dose curve; in most records, active means well fitted curve in the direction sought with a large enough effect; inconclusive means small, poorly fitted or top-dose-only effect, or another doubt; inactive means no such curve, though single readings can be large; an effect the other way counts as inactive or inconclusive.
SMILES,GAA glycogen mod,GAA spleen mod,GAA inhib,GLA spleen mod,GLA inh pH 4.5,N370S GC mod
CC1CCC/C(=N/Nc2ccc([N+](=O)[O-])cc2[N+](=O)[O-])C1 (configuration not stated),16µM*,2%,-12%,7%,-17,-3%
Cc1ccc(NC(=S)N/N=C/c2c(C)[nH]c3ccccc23)cc1,28µM*,0%,-12%,7%,-9,u
CC(C)CCC[C@@H](C)[C@H]1CC[C@H]2[C@@H]3CC=C4CC(O)CC[C@]4(C)[C@H]3CC[C@]12C (some centres not stated),x,-14%,x,-17%,x,-12%
COc1cccc(C(c2c(NC(=O)c3ccccc3)sc(C)c2C)N2CCN(C)CC2)c1 (configuration not stated),3%,3%,5%,4%,1,16µM*
CCCN1C(=O)C(Cc2nc3ccccc3c(=O)n2-c2cccc(C)c2)c2ccccc21 (configuration not stated),-9%[76.3 µM],x,x,x,x,x
COC(=O)c1ccc(NC(=O)C(c2ccccc2)N2Cc3ccccc3C2=O)cc1 (configuration not stated),5%[76.3 µM],x,x,x,x,x
Clc1ccc(-c2nc3ccccn3c2Nc2ccc3c(c2)OCCO3)s1,10µM*,x,x,x,x,x
Cc1sc2nc(N)sc2c1C,18µM*,0%,-5%,-8%,-16,1%
Oc1cccc(/C=N/Nc2cc(N3CCCC3)nc(N3CCCC3)n2)c1,-3%,-7%,1%,-5%,-1,-18%
Cc1c(N=Cc2ccc[nH]2)c(=O)n(-c2ccccc2)n1C,22µM*,2%,1%,2%,0,3%
CCCCOC(=O)c1cccc(NC(=O)/C=C/c2ccccc2Cl)c1,-9%[76.3 µM],x,x,x,x,x
COc1ccccc1N1CCN(/N=C/c2cccc(O)c2)CC1,9.9µM*,2%,-10%,-2%,-14,1%
O=C(O)/C=C/c1ccc(O)c(O)c1,7.9µM*,u,-9%[15.4 µM],u,1,-20%
Cc1ccccc1NS(=O)(=O)c1ccc(C(=O)N2CCCC2)cc1,x,x,x,x,x,2%
COc1ccc(C(=O)c2cn[nH]c2-c2ccc(C)cc2O)cc1,-3%,x,x,x,x,-13%
CCCCn1c(CN2CCN(c3cccc(Cl)c3)CC2)nc2c1c(=O)n(C)c(=O)n2C,-1%,-17%,u,35µM*,-20,-8%
O[C@@H]1COC2[C@@H](O)CO[C@@H]21 (some centres not stated),x,2%,x,-15%,x,-2%
C/C(=N\N1CCN(C2c3ccccc3-c3ccccc32)CC1)c1cccnc1,32µM*,-22%,12%,3%,2,8%
CC1Sc2ccc(S(=O)(=O)CCC(=O)Nc3ccccc3Cl)cc2NC1=O (configuration not stated),-6%[76.3 µM],x,x,x,x,u
CN1C(=O)/C(=C/c2ccc(O)c([N+](=O)[O-])c2)NC1=S,4%,-5%,-2%,-6%,-2,-9%
CC1CCN(C(=O)c2ccc3c(c2)N(Cc2ccccc2F)C(=O)c2ccccc2S3(=O)=O)CC1,-26%[76.3 µM],x,x,x,x,x
COc1cc(NC(=O)CN(c2cc(C)cc(C)c2)S(=O)(=O)c2c(C)[nH]c(=O)[nH]c2=O)cc(OC)c1,-7%[76.3 µM],x,x,x,x,u
CCOC(=O)c1c(N)sc2c1CCCC2,35µM*,-8%,2%,4%,2,-2%
CCc1c(C)c(C#N)c2nc3ccccc3n2c1Nc1c(C)n(C)n(-c2ccccc2)c1=O,25µM*,3%,4%,0%,-6,10%
COC(=O)c1cc2oc(C)cc2n1Cc1c(C)cc(C)cc1C,-3%[76.3 µM],x,x,x,x,x
SMILES,GAA glycogen mod,GAA spleen mod,GAA inhib,GLA spleen mod,GLA inh pH 4.5,N370S GC mod
COc1ccc2c(CNCCc3ccccc3OC)c(C(=O)O)n(Cc3ccc(F)cc3Cl)c2c1,4%[76.3 µM],x,x,x,x,x
CC1(C)C(C(=O)O)N2C(=O)CC2S1(=O)=O (configuration not stated),x,-3%,x,-10%,-5,9%
Cc1cc(C)c2c(NC(=O)c3ccccc3Cl)c(C(=O)NCc3ccc(Cl)cc3)sc2n1,-3%[76.3 µM],x,x,x,x,x
CCCCCCCC1=CC2=C(Cl)C(=O)C(C)(OC(C)=O)C(=O)C2=CO1 (configuration not stated),x,-8%,x,2%,-7,12%
O=C(COc1ccc2ccccc2c1)N1CCN(c2ccccc2O)CC1,14µM*,-3%,-9%,2%,7,-23%
COc1cc(C2C(C#N)=C(N)Oc3n[nH]c(-c4cccs4)c32)cc(OC)c1O (configuration not stated),18µM*,8%,x,8%,-1,-2%
COc1ccc(Br)cc1S(=O)(=O)NNC(=O)c1c(C)nc2ccccn12,10µM*,2%,6%,7%,-2,-7%
O=S(=O)(Nc1cc(O)cc2cccnc12)c1ccc(Cl)s1,x,7%,x,4%,x,-5%
COc1cc(-c2cn[nH]c2N)cc(OC)c1OC,11µM*,u,u,7%,-6,-12%
Cc1nc2ccccc2nc1N/N=C/c1ccc(O)cc1,25µM*,2%,x,3%,-15,-27%
Cc1ccc(Cl)cc1NC(=O)C1CCN(c2nc3ccccc3n3cccc23)CC1,6%[76.3 µM],x,x,x,x,x
Oc1cc(O)c2c(c1)O[C@H](c1ccc(O)c(O)c1)[C@H](O)C2,10µM*,11%[29.1 µM],x,7%[29.1 µM],7,-6%
Nc1[nH]ncc1C(=O)Nc1cccc(C(F)(F)F)c1,11µM*,-13%,u,2%,1,-3%
C#CCOCCOCCOCCNc1nc(N2CCN(C(=O)CCCCCCCCCCNC(=O)[C@@H](CCSC)n3cc(CCO)nn3)CC2)nc(N2CCN(C(=O)CCCCCCCCCCNC(=O)[C@@H]([C@H](C)O)n3cc(C)nn3)CC2)n1,x,x,x,x,x,-13%
Cc1cc(C)cc(N(CC(=O)Nc2ccc(Br)cc2)S(=O)(=O)c2c(C)[nH]c(=O)[nH]c2=O)c1,x,x,x,x,x,1.6µM*
O=S(=O)(c1ccc(Cl)cc1)N1CCN(c2nc(-c3cccs3)nc3ccccc23)CC1,-7%,5%,u,10%,-9,0.45µM*
Cc1nnsc1C(=O)NNS(=O)(=O)c1cc(C(F)(F)F)cc(C(F)(F)F)c1,u,7%,4%,6%,-6,9%
Nc1[nH]ncc1-c1ccc(Cl)cc1,-18%,x,-8%,15%,1,-2%
CC(C)(C)c1cc(CNC2CS(=O)(=O)C[C@@H]2O)cc(C(C)(C)C)c1O (some centres not stated),16µM*,4%,7%,10%,0,u
Cc1ccc2nc(-c3ccc(O)cc3)c(Nc3ccc4c(c3)OCCO4)n2c1,14µM*,4%,1%[15.4 µM],11%,-12,u
COc1ccc(-c2nc3ccc(C)cn3c2Nc2ccc3c(c2)OCO3)cc1,18µM*,x,x,x,x,x
O=C1OCC(CO)(CO)N=C1NNc1ccccc1Cl,28µM*,-8%,-7%,-2%,2,7%
CN(C)S(=O)(=O)c1cc(NC(=O)CN2CCN(c3ccccc3)CC2)ccc1Cl,-8%,-25%,u,0%,5,-4%
C[C@H]1Cc2c(-c3ccccc3)nc3c(c2CO1)CN(C(=O)c1ccco1)CC3,x,5%[17.4 µM],x,4%[17.5 µM],-1,3%[12.8 µM]
Cc1coc2c1c(C)cc1oc(=O)cc(C)c12,17%[76.3 µM],x,x,x,x,x
CCOC(=O)N1CCN(c2ccc(Cl)cc2)CC1,-2%,2%,0%,5%,-7,1%
O=S1(=O)CC(O)C(NCc2ccco2)C1 (configuration not stated),8%,11%,1%,3%,0,5%
